Consider 22 compounds from PubChem BioAssay (Tox21).

SMILES strings stand for the structures. A number with no mark means an inactive call. Records with an inconclusive call do not appear. Active and inactive are the calls of the source. Unless noted, calls come from the whole dose curve; as a rule, active = well fitted curve in the direction sought with a large enough effect in the repeat runs; inconclusive = weak or mixed curves; inactive = no such curve, though single readings can be large; an effect the other way counts as inactive or inconclusive.

The nature of assay [1]: qHTS assay for small molecule agonists of the p53 signaling pathway (AID 651631; calls by dose curve; note: nearly all actives have a fitted effect of over 15% in size; note: potency is the fitted concentration of half-maximal effect). In a few lines:
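HCT-116 cells carrying a beta-lactamase reporter under p53 response elements were dosed with compound for 16 h at 37 °C. LiveBLAzer B/G FRET substrate was then added for 2 h at room temperature, and fluorescence intensity was read to detect pathway agonism.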
(In qHTS, concentration-response curves come from the screen itself.)

A short description of assay [2]: qHTS assay for small molecules that induce genotoxicity in human embryonic kidney cells expressing luciferase-tagged ATAD5 (AID 651632). Note: nearly all actives have a fitted effect of over 15% in size. Put shortly: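 A rise in luciferase signal from ATAD5-tagged HEK293T cells marks genetic stress. Cells were exposed to compounds for 16 hr at 37C, 5% CO2, then luciferase was quantified after a 30 min room-temperature incubation with Amplite.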

A short description of assay [3]: qHTS assay for small molecule agonists of the p53 signaling pathway - cell viability (AID 651633; calls by dose curve;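 note: p53RE-bla HCT reporter cells with a stable beta-lactamase p53 reporter; series mostly up to about 83 µM; nearly all actives have a fitted effect of over 30% in size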). In a few lines:
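Viability counter-read: CellTiter-Glo luminescence (30 min, room temperature) in the same p53RE-bla plates. These plates had been exposed to compounds for 16 h at 37 C.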

Assay [4] is described as follows: qHTS assay for small molecules that induce genotoxicity in human embryonic kidney cells expressing luciferase-tagged ATAD5 - cell viability (AID 651634; calls by dose curve; note: nearly all actives have a fitted effect of over 25% in size; note: potency is the fitted concentration of half-maximal effect). In a few lines:
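Cytotoxicity counter-readout: after 15.5 hr compound treatment at 37C, live-cell protease activity in ATAD5-luciferase HEK293T cells measured by CellTiter-Fluor fluorescence, 30 min development at 37C.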

The nature of assay [5]: qHTS assay for small molecule disruptors of the mitochondrial membrane potential - cell viability (AID 720634; calls by dose curve; note: nearly all actives have a fitted effect of over 20% in size; note: potency is the fitted concentration of half-maximal effect). In a few lines: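 Cytotoxicity was quantified from ATP content by CellTiter-Glo luminescence in the same wells as the MMP dye read-out. HepG2 (2,000 cells/well) were plated overnight and exposed to compounds for 1 hr at 37 C.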
A short description of assay [6]: qHTS assay for small molecule disruptors of the mitochondrial membrane potential (AID 720635). Note: potency is the fitted concentration of half-maximal effect. In a few lines: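 Mitochondrial membrane potential tracked with Mito-MPS dye, red aggregates (ex 540/em 590 nm) against green monomers (ex 490/em 535 nm). Compound treatment 1 hr at 37C, dye 30 min in HepG2.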
A short description of assay [7]: qHTS assay to test for compound auto fluorescence at 590 nm (red) in HepG2 cells (AID 720674). Put shortly:
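Red autofluorescence (Ex/Em 540/590 nm, Rose Bengal sodium equivalents) was measured in HepG2 cells, 2,000 per well in MEM plus 10% FBS, plated overnight at 37 C. Readings were taken 1 hr after adding 23 nL compound or DMSO, at 37 C and 5% CO2.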

Assay [8] can be described thus: qHTS assay to test for compound auto fluorescence at 535 nm (green) in HepG2 cells (AID 720675).
Assay [9] in a line: qHTS assay to test for compound auto fluorescence at 460 nm (blue) in HEK293 cells (AID 720678). Put shortly: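 HEK293, 2,000 cells/well, 10% dialyzed FBS; attach 4-5 hr 37C; pin compound or DMSO; o/n 37C/5% CO2; fluorescence 405/460 nm; triamterene-equivalent units.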
A short description of assay [10]: qHTS assay to test for compound auto fluorescence at 590 nm (red) in HEK293 cells (AID 720679). Put shortly: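 Intensity at 540nm excitation and 590nm emission is reported as Rose Bengal sodium-equivalent autofluorescence. Measurements followed overnight exposure (37C, 5% CO2) of HEK293 cells, 2,000 per well, to 23 nL compound.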
% is set by controls: 0 for no effect and ±100 for the full control effect.

With `CC(=O)OCC=C(C)C`, the Potency result in [1], in assay [2], in assay [3], in [4], in assay [5] and in [6] was “inactive” in each case. The Potency entry in assay [7], in assay [8], in [9] and in assay [10] was “inactive” each time.

Consider `Cc1cccc2cccnc12`, for which the Potency result in assay [1], in assay [2], in assay [3], in assay [4], in [5] and in assay [6] was “inactive” throughout. Also, the Potency result in assay [8] and in [9] was “inactive” each time.

As to `c1ccc(SSc2ccccc2)cc1`, the Potency result in assay [1], in assay [2], in assay [3], in [4], in [5] and in assay [6] was “inactive” throughout. Also, the Potency result in assay [7], in [8], in assay [9] and in assay [10] was “inactive” each time.

For the compound `Cc1ccc(-c2ccccc2)cc1`, the Potency entry in assay [1], in assay [2], in assay [3], in [4], in assay [5] and in assay [7] was “inactive” in each case. Besides, the Potency entry in assay [8] and in [9] was “inactive” each time.

For `CCOC(=O)Cn1cccc1-c1nc(-c2ccc(OC)cc2)c(-c2ccc(OC)cc2)s1`, the Potency in assay [1] was 29.8 µM (active). The Potency result in [2], in [3], in assay [4], in assay [5], in assay [6] and in [7] was “inactive” each time. Further, the Potency entry in assay [8], in assay [9] and in assay [10] was “inactive” each time.

For `Cc1nc(-c2ccc(Cl)cc2)oc1COC(C)(C)C(=O)O`, the Potency result in assay [1], in assay [2], in assay [3], in assay [4], in assay [5] and in assay [6] was “inactive” each time. Further, the Potency result in [8], in assay [9] and in [10] was “inactive” throughout.

Turning to `CC(C)OC(=O)C(O)(CC(=O)O)CC(=O)O`, the Potency entry in assay [1], in assay [2], in assay [3], in [4], in [5] and in assay [6] was “inactive” each time. In addition, the Potency entry in [7], in [9] and in assay [10] was “inactive” in each case.

As for `CC(=O)Oc1cc2c(s1)CCN(C(C(=O)C1CC1)c1ccccc1F)C2` (configuration not stated), the Potency result in [1], in assay [2], in [3], in assay [4], in [5] and in assay [6] was “inactive” each time. Further, the Potency result in assay [7], in [8], in assay [9] and in assay [10] was “inactive” each time.

On to `C=CCn1c(=O)n(CC=C)c(=O)n(CC=C)c1=O`, for which the Potency entry in [1], in assay [2], in assay [3], in assay [4], in [5] and in [6] was “inactive” throughout. Also, the Potency result in assay [7], in assay [9] and in assay [10] was “inactive” in each case.

As to `CCCCOC(=O)CC`, the Potency entry in assay [1], in assay [2], in assay [3], in [4], in [5] and in assay [6] was “inactive” in each case. Besides, the Potency result in assay [7], in [8], in assay [9] and in assay [10] was “inactive” in each case.

Turning to `CCC(CC)(CC(=O)Nc1cccc(/C=C/c2nc(C3CCC3)cs2)c1)C(=O)O`, the Potency result in assay [1], in assay [2], in assay [3], in [4], in assay [5] and in [7] was “inactive” each time. The Potency entry in [8], in assay [9] and in assay [10] was “inactive” in each case. Moreover, the Potency in [6] was 27.8 µM (active).

Consider `C=Cc1ccccc1C=C`, for which the Potency entry in [1], in assay [2], in assay [3], in [4], in [5] and in assay [6] was “inactive” in each case. Moreover, the Potency entry in [7], in assay [8], in assay [9] and in assay [10] was “inactive” throughout.

On to `O=c1c(O)c(-c2ccc(O)cc2O)oc2cc(O)cc(O)c12`, for which the Potency entry in assay [1], in assay [2], in [3], in assay [4], in [5] and in assay [9] was “inactive” each time. In [10], the Potency result is “inactive”. For the same compound, the Potency in assay [6] was 22.9 µM (active).

With `O[C@@H]([C@H](O)[C@H](O)CBr)[C@H](O)CBr`, the Potency result in assay [1], in [2], in [3], in assay [4], in [5] and in [6] was “inactive” each time. For the same compound, the Potency entry in assay [7], in assay [8], in assay [9] and in assay [10] was “inactive” each time.

Turning to `ClCCl`, the Potency result in [1], in assay [2], in assay [3], in assay [4], in assay [5] and in [6] was “inactive” each time. Besides, the Potency entry in assay [7], in assay [8] and in [9] was “inactive” throughout.

Regarding `c1ccsc1`, the Potency result in assay [1], in assay [2], in assay [3], in assay [4], in assay [5] and in [6] was “inactive” throughout. For the same compound, the Potency entry in assay [7], in assay [8], in [9] and in assay [10] was “inactive” in each case.

In the case of `O=[N+]([O-])c1ccc(O)cc1C(F)(F)F`, the Potency is 27.3 µM (active) in assay [1], 27.3 µM (active) in [4], 5.45 µM (active) in assay [5] and 3.44 µM (active) in [6]. Further, the Potency entry in [2], in [3], in assay [7], in [8] and in assay [9] was “inactive” each time.

In the case of `CCCCCCCC`, the Potency entry in [1], in [2], in assay [3], in assay [4], in [5] and in [6] was “inactive” each time. In addition, the Potency result in assay [7], in [8], in assay [9] and in assay [10] was “inactive” in each case.

Regarding `COc1cc(C)ccc1O`, the Potency entry in assay [1], in assay [2], in [3], in [4], in assay [5] and in assay [6] was “inactive” each time. Further, the Potency result in [9] and in [10] was “inactive” each time.

`CCCCC(CC)CN1CN(CC(CC)CCCC)CC(C)(N)C1` (configuration not stated): the Potency entry in assay [1], in [2], in assay [3], in [4], in assay [5] and in [6] was “inactive” each time. Also, in assay [7], the fluorescence, relative to Rose Bengal was 0.775% [at 18.6 µM]. In assay [8], the fluorescence, % of fluorescein control was 0.0031% [at 18.6 µM]. Moreover, the fluorescence, % of triamterene in [9] was -0.206% [at 18.6 µM]. The fluorescence, % of fluorescent control in [10] is -0.0426% [at 18.6 µM].

For `CCCCNS(=O)(=O)c1ccc(C)cc1`, the Potency entry in [1], in [2], in [3], in assay [4], in [5] and in [6] was “inactive” each time. For the same compound, the Potency result in assay [7], in assay [8], in assay [9] and in assay [10] was “inactive” in each case.

Take `CCN1C(=O)c2ccccc2C1Nc1ccc(OCCN2CCCCC2)cc1` (configuration not stated): the Potency entry in [1], in [2], in [3], in assay [4], in [5] and in [6] was “inactive” each time. Also, the Potency entry in assay [7], in assay [8], in assay [9] and in assay [10] was “inactive” throughout.
